Screening data as filed in PubChem BioAssay.
MCF10A rerep = inducers of DNA re-replication in MCF 10A breast cells | actives 2.9% (n = 350,000) | Potency, µM (top dose mostly 46.1 µM), without a hit: at the top dose activity, positive = re-replication, most hits filed as activators | MCF 10A DNA re-replication, Hoechst nuclear intensity, 48 h | AID 624296; further: potency means the concentration at half of the fitted maximal effect; % of control where 0% means no effect; nearly all actives have a fitted effect of over 50% in size
SW480 rerep = inducers of DNA re-replication in SW480 colon cancer cells | SW480 DNA re-replication, Hoechst DNA content imaging, 48 h | Potency, µM (series often up to 46.1 µM), for inactives: top-dose re-replication activation, hits mostly activators | actives 1.8% (n = 340,000); further: potency means the concentration at half of the fitted maximal effect; % of control where 0% means no effect; nearly all actives have a fitted effect of over 55% in size
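250 cells/well; 23 nL cpd via pin tool; 48 hr, 37 C, 5% CO2; Hoechst 40 min; imager read of total nuclear intensity, ex 405/em 500-530 nm.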
KB-3-1 tox = kills parental KB-3-1 adenocarcinoma cells; KB-3-1 viability, CellTiter-Glo ATP luminescence, 72 h; Potency, µM (top dose mostly 46.1 µM), hits mostly cytotoxic; actives 1.4% (n = 400,000); AID 1347075; further: potency means the concentration at half of the fitted maximal effect; on the % scale 0 is the no-effect control and ±100 the full control effect; nearly all actives have a fitted effect of over 60% in size
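Here the drug-naive KB-3-1 line serves as comparator for MDR sub-line selectivity; cells received compound titrations, 72 h at 37 °C, then CellTiter-Glo readout.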
KCNH2 3.1 inh = blocks the human KCNH2 3.1 channel isoform. U2OS KCNH2 3.1, thallium flux FluxOr; active compounds read low. actives 0.95% (n = 340,000). AID 720553. activity change, % (tested at about 1.8 µM);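 active means maximum activity change below -70%; inconclusive means maximum activity change from -70% to -50%; inactive means maximum activity change above -50%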;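 further: thallium influx rate constant from kinetic fluorescence after stimulation buffer; on the % scale 0 is the no-effect control and ±100 the full control effect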
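U2OS cells transduced with KCNH2 3.1 mutant virus (1.77 x 10^8 /mL, 4 h), plated overnight at 37 C, loaded 45 min with FluxOr dye plus Red40 quencher. Thallium flux rate constant from kinetic reads after stimulation buffer, normalised to controls.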
hERG WT inh = blocks the wildtype human KCNH2 potassium channel | U2OS, BacMam KCNH2, thallium flux FluxOr; active compounds read low | Q12809 | actives 0.37% (n = 340,000) | activity change, % at 1.84 µM | AID 720551;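 active means maximum activity change below -70%; inconclusive means maximum activity change between -70% and -50%; inactive means maximum activity change above -50%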; further: on the % scale 0 is the no-effect control and ±100 the full control effect
Target sequence (Q12809 whole entry, looked up): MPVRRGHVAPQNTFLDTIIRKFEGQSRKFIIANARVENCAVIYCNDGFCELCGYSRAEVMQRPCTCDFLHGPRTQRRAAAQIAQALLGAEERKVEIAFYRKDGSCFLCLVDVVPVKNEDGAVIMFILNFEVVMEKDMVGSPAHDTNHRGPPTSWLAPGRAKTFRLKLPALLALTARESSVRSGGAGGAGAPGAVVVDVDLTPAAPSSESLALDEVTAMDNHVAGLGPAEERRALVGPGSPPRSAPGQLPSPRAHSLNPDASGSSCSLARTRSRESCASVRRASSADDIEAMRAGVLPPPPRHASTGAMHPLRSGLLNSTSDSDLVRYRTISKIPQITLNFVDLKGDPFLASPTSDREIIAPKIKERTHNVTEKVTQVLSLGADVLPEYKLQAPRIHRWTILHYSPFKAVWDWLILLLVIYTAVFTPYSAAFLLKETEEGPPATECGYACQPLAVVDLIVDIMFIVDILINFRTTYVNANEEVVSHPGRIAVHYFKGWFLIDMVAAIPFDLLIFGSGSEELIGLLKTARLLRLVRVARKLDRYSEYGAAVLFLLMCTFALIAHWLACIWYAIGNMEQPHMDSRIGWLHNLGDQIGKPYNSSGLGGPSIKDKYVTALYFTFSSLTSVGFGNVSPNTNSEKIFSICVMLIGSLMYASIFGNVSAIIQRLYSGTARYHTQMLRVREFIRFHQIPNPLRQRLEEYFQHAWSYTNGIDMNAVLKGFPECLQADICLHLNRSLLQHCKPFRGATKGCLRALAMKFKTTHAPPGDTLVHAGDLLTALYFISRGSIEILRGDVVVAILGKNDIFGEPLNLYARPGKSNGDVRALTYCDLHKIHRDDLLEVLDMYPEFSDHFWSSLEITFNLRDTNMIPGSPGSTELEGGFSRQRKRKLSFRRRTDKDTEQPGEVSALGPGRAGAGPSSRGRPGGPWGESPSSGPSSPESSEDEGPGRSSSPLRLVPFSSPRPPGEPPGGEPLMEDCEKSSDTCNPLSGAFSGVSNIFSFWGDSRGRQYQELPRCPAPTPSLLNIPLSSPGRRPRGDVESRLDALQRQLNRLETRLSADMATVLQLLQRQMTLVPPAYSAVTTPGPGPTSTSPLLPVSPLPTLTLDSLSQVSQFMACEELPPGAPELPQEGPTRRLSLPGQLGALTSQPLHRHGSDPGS
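U2OS cells transduced with wild-type KCNH2 virus are loaded with FluxOr dye for 45 min, and thallium flux is measured in kinetic reads before and after stimulation buffer. Rate constants are normalized to DMSO controls.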
KB-V1 cytotox = KB-V1 MDR subline cytotoxicity; KB-V1 MDR cells viability, CellTiter-Glo, 72 h; Potency, µM (doses to about 46.1 µM), usual class: cytotoxic; actives 3.4% (n = 400,000); further: potency means the concentration at half of the fitted maximal effect; on the % scale 0 is the no-effect control and ±100 the full control effect; nearly all actives have a fitted effect of over 60% in size
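In this primary screen, KB-V1 cells overexpressing P-gp are incubated with library compounds (lowest to highest concentration) for 72 h at 37 degrees C before a luminescent ATP viability read.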
Active calls of the source: *; i = inactive; u = inconclusive; x = no result shown; [ ] = remark or other dose. This is a sample that favours compounds with a hit; in the whole collection about 7.6% have one here. Unless noted, the call rests on the fitted dose curve; in most records, active means well fitted curve in the direction sought with a large enough effect; inconclusive means small, poorly fitted or top-dose-only effect, or another doubt; inactive means no such curve, though single readings can be large; an effect the other way counts as inactive or inconclusive.

SMILES | MCF10A rerep | SW480 rerep | KB-3-1 tox | KCNH2 3.1 inh | hERG WT inh | KB-V1 cytotox
CC(=O)Nc1cccc(C(=O)NNC(=O)c2n[nH]c(=O)c3ccccc23)c1 | -4% | -6% | i | 0 | 2 | i
CCOc1ccc(-c2[nH]ncc2-c2ccccc2)c(O)c1 | -2% | -1% | i | 10 | -22 | i
Cc1nc2c(c(=O)n1CCC1=CCCCC1)c1nc3ccccc3nc1n2/N=C/c1ccccc1 | 23µM* | 0% | i | 10 | -7 | 9.2µM*
Cc1ccccc1NCc1ccc([N+](=O)[O-])s1 | 4.6µM* | u | u | 3 | -2 | i
Cc1ccccc1Cn1nnc2c(=O)[nH]c(C3CCN(C(=O)c4ccccc4)CC3)nc21 | x | x | i | x | x | i
COc1ccccc1C1/C(=C(/O)c2ccc(C)cc2)C(=O)C(=O)N1CC(C)O (stereo unspecified) | -4% | -3% | i | 5 | 12 | i
CCC(C)c1ccc(NC(=O)C2CCCN(c3ncccn3)C2)cc1 (stereo unspecified) | u | 18% | 10µM* | -12 | 0 | 7.9µM*
CCOc1ccc(CCNC(=O)CSc2nnnn2-c2ccccc2Cl)cc1OCC | x | x | i | x | x | u
Cc1cc(CN2CCC(n3nccc3NC(=O)c3ccccc3Cl)CC2)cc(C)c1O | 4% | -4% | i | -77* | -1 | i
CC1(N(O)C=C2C=CC(=O)C=C2)CCCCC1=O (stereo unspecified) | 0% | -3% | i | 3 | 8 | i
CC1CCCCN1CCNC(=O)c1ccc2c(=O)n(Cc3ccc(Cl)cc3)c(=S)[nH]c2c1 (stereo unspecified) | 7.3µM* | u | i | -16 | 2 | i
CC1=NN(C(N)=S)C(=O)C1N=Nc1ccc([N+](=O)[O-])cc1 (stereo unspecified) | u | u | i | 0 | 4 | i
CSC(=S)NN=C(C)c1cccc(C)n1 | u | 0.37µM* | u | 25 | u | u
O=C(O)c1ccc(N=C2NC(=O)C(CO)(CO)S2)cc1 | 10% | -35% | i | -5 | 7 | i
CCOc1cc(C(=O)N2CCN(c3ccccn3)CC2)cc(OCC)c1OCC | 1% | -6% | i | 6 | -23 | i
NC1=NC(c2cccc(O)c2)n2c(nc3ccccc32)N1 (stereo unspecified) | 8% | u | i | -12 | 5 | i
Cc1ccc(Cn2nnc3c(=O)n(CC(=O)NCc4ccco4)cnc32)cc1 | u | u | 23µM* | -10 | -2 | u
CC(C)OCCCNC(=S)NNC(=O)c1ccc(Cl)c(Cl)c1 | u | u | i | 0 | -8 | i
COc1ccc(NC(=O)C2CCCN(C(=O)NC3CCCCC3)C2)cc1OC (stereo unspecified) | 2% | 1% | i | -12 | -4 | 15µM*
Cc1onc(-c2c(F)cccc2Cl)c1C(N)=S | -61% | -50% | i | 9 | -1 | i
CC(C)OC(=O)CC(=O)CSc1nc2c(cc1C#N)CCCCCC2 | u | 15% | i | 13 | -1 | i
O=C(c1cc([N+](=O)[O-])ccc1N1CCOCC1)N1CCCCC1 | 3% | -5% | u | 6 | -7 | i
CN(C)C=NC1=NN(c2cccc(C(F)(F)F)c2)CC1 | 14% | -4%[9.22 µM] | 21µM* | -4 | -12 | 2.1µM*
NC(=O)c1ccsc1NC(=O)CS(=O)(=O)c1ccccc1 | -6% | 13% | i | -4 | -9 | i
COc1ccc2sc3c(=O)[nH]c4ccccc4c3c2c1 | u | 5% | u | -24 | 0 | u
SMILES | MCF10A rerep | SW480 rerep | KB-3-1 tox | KCNH2 3.1 inh | hERG WT inh | KB-V1 cytotox
COc1ccc2oc(C(=O)OCC(=O)NCc3ccccc3OC)c(C)c2c1 | u | 129% | i | -37 | -4 | i
COc1ccc(NC(=O)C2CCCN(c3ncccn3)C2)cc1 (stereo unspecified) | -25% | -29% | i | 8 | 3 | i
CN(c1ccc(F)cc1)S(=O)(=O)c1ccc(Cl)c(C(=O)NCC2(N3CCOCC3)CCCCC2)c1 | 9% | -7% | i | -10 | 32 | 18µM*
COc1cc(Cl)ccc1OCc1cc(C(=O)N2C[C@H]3CC[C@H]2C3)no1 | 1% | -4% | i | 5 | 3 | i
CC(=O)N[C@H]1[C@H](Oc2ccc3c(c2)CCC2C3CC[C@]3(C)C(=O)CCC23)O[C@H](CO)[C@@H](O)[C@@H]1O (stereo partly specified) | -6% | -3% | i | 20 | -2 | i
Cn1cc(Br)c(C(=O)Nc2sc3c(c2C#N)CCC3)n1 | 7% | 1% | i | 24 | 2 | i
COc1ccc(S(=O)(=O)N2CCOCC2)cc1NC(=O)Cc1sc(C)nc1-c1ccc(F)cc1 | 3% | 4% | u | 3 | -3 | 12µM*
Nc1nc(=S)c2[nH]cnc2[nH]1 | u | 19% | 1µM* | x | x | 0.73µM*
COc1ccc(C(=O)Nc2nnc(CCS(=O)(=O)c3ccc(C)cc3)s2)cc1 | -2% | 1% | i | -5 | -12 | i
N#CC1=C(S)N(c2ccccc2)C(c2ccc(-c3cccc(Cl)c3)o2)NC1=O (stereo unspecified) | u | 23µM* | i | 20 | x | i
CCc1nc2ccccc2c(=O)n1NC(=O)c1c(O)c2ccccc2[nH]c1=O | u | 16% | u | 0 | 5 | 2.9µM*
Nc1nc(Nc2ccc(Cl)cc2)nc2ccccc12 | 27% | -7% | i | -8 | 11 | 18µM*
Cc1ccc(-c2ccc(C3C(C#N)=C(N)Oc4n[nH]c(C)c43)o2)cc1 (stereo unspecified) | 23µM* | u | i | 9 | -8 | 26µM*
O=C1c2ccccc2C(=O)N1CCCc1c[nH]c2ccccc12 | u | 26% | i | 4 | -1 | 21µM*
COc1ccc(C(=O)Nc2cnc(NC(=O)c3cccs3)cc2C)cc1 | 7.3µM* | u | i | -1 | 5 | i
COc1cc(Cn2c(-c3nonc3N)nc3ccccc32)ccc1C | 4µM* | 7.1µM* | 4.6µM* | 6 | 1 | 5.2µM*
O=C(CN1CCN(CC(=O)Nc2ccc(OCc3ccccc3)cc2)CC1)Nc1ccc(F)cc1 | 28% | 13% | i | -94* | -103* | 3.7µM*
Cc1nc(N2CCN(c3ccccn3)CC2)c2c(C)c(C(=O)Nc3ccc(Cl)cc3)sc2n1 | -8% | -7% | i | -38 | -26 | i
Cc1cc2c(SCC(=O)Nc3cccc(O)c3)ncnc2s1 | 32% | u | i | 18 | 11 | i
CCO[C@H]1OC(C(N)=O)=C[C@@H](C(C)(C)C)[C@@H]1CCCO | -7% | 1% | i | 0 | 1 | i
CCOc1ncccc1C(=O)Nc1cccc(S(=O)(=O)N2CCOCC2)c1 | 2% | -25% | i | -15 | -8 | i
O=[N+]([O-])c1ccc2nc(NS(=O)(=O)c3ccc(F)cc3)sc2c1 | 7.3µM* | u | u | -12 | 18 | u
